Several values for one entry are separate records, joined by “and”; a condition that tells them apart may be missing. Equal values may be shown once. Inconclusive results are not listed. Some compounds were tested as several samples or in several runs, with calls that do not always agree. Activity calls are given as the source filed them. Unless noted, the call rests on the fitted dose curve.
Tests used:
[1] = Nuclear factor erythroid 2-related factor 2/antioxidant responsive element (Nrf2/ARE) small molecule agonists: qHTS cell viability counter screen in human keratinocytes (AID 1919968; active means well fitted curve in the direction sought with a large enough effect in the repeat runs; an effect the other way counts as inactive or inconclusive; further: nearly all actives have a fitted effect of over 55% in size; further: potency means the concentration at half of the fitted maximal effect)
Summary of the method: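 Viability counter-screen: KeratinoSens reporter cells, DMSO-delivered compounds, 23 h at 37 C, CellTiter-Fluor fluorescence.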

[2] = Nuclear factor erythroid 2-related factor 2/antioxidant responsive element (Nrf2/ARE) small molecule agonists: luciferase reporter gene qHTS assay in human keratinocytes (AID 1919969); further: nearly all actives have a fitted effect of over 35% in size; further: potency means the concentration at half of the fitted maximal effect
[3] = molecular target: Gonadotropin-releasing hormone receptor (Homo sapiens) (UniProt P30968); test: Human gonadotropin-releasing hormone receptor (GnRHR) small molecule agonists, calcium flux assay in GnRHR-HEK293 cells (AID 1920063); further: nearly all actives have a fitted effect of over 35% in size
Sequence of Gonadotropin-releasing hormone receptor (Homo sapiens) (P30968 whole entry, looked up): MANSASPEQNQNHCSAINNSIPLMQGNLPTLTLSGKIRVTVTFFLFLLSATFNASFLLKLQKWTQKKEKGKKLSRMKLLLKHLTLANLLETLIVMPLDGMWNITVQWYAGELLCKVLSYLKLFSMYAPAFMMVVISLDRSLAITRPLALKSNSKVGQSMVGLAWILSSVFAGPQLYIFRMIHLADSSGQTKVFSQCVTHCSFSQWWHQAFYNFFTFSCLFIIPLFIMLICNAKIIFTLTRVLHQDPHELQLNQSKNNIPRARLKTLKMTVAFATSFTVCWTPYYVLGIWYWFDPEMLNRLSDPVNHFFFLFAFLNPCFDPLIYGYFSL
Summary of the method: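 Tox21-format agonist screen using human GnRHR-expressing HEK293 cells and a fluorescent calcium dye; kinetic 3-min fluorescence reading after compound addition, 15-point concentration series run in triplicate.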

[4] = molecular target: KiSS-1 receptor (Homo sapiens) (UniProt Q969F8); test: Human kisspeptin (KISS1R) small molecule agonists, calcium flux assay in KISS1R-HEK293 cells (AID 1920064; active means well fitted curve in the direction sought with a large enough effect in the repeat runs; an effect the other way counts as inactive or inconclusive)
Sequence of KiSS-1 receptor (Homo sapiens) (Q969F8 whole entry, looked up): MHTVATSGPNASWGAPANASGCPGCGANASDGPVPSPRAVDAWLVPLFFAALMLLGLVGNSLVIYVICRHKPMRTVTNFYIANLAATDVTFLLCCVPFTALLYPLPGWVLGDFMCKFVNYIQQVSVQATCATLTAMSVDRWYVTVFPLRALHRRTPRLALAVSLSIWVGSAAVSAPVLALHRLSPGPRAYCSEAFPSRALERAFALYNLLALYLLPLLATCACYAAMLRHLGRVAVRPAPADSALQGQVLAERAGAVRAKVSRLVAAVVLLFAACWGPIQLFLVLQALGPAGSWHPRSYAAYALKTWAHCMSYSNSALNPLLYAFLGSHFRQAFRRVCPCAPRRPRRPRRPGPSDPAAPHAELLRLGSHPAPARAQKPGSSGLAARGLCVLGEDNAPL
Summary of the method: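 Intracellular calcium mobilization in KISS1R-HEK293 cells was recorded by fluorescence (Ex/Em 480/540) for 3 min following compound addition to cells pre-loaded 1 h with calcium dye.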

[5] = p53 small molecule agonists, cell-based qHTS assay with rat liver microsomes: qHTS cell viability counter screen (AID 1963580); further: nearly all actives have a fitted effect of over 45% in size
Summary of the method: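 p53RE-bla HCT-116 cells (4,000/well) rested 5 h at 37 C, then given Tox21 compounds in DMSO with rat liver microsomes (0.5 mg/mL final) plus NADPH (0.5 mg/mL final) for 16 h at 37 C. Viability read by CellTiter-Glo luminescence after 30 min at room temperature.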

[6] = p53 small molecule agonists, cell-based qHTS assay: qHTS cell viability counter screen (AID 1963581); further: nearly all actives have a fitted effect of over 45% in size
Summary of the method: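 Compounds are pinned onto HCT-116 p53RE-bla cells and left 16 h at 37 C. Following the reporter FRET read, ATP is quantified by CellTiter-Glo luminescence after 30 min at room temperature.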

[7] = molecular target: 5-hydroxytryptamine receptor 2A (Homo sapiens) (UniProt P28223); test: 5-hydroxytryptamine receptor 2A (HTR2A) small molecule antagonists, cell-based qHTS assay (AID 1963586); further: nearly all actives have a fitted effect of over 45% in size
Sequence of 5-hydroxytryptamine receptor 2A (Homo sapiens) (P28223 whole entry, looked up): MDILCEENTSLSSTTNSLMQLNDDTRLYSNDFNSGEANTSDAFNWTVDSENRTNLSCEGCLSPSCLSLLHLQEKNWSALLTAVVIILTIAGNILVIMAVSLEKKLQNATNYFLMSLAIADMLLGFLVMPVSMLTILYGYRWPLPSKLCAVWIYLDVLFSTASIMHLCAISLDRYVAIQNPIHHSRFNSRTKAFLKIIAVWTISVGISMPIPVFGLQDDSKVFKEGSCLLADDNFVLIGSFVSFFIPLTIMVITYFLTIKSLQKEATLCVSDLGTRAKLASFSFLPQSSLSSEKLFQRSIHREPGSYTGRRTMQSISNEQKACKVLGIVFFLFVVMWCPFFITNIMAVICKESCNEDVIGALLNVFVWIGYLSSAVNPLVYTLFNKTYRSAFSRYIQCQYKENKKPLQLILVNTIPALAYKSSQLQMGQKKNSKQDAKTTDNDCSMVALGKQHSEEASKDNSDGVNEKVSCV
Summary of the method: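 Antagonist-mode intracellular calcium assay: DOI (4 nM) added after 5 min compound pre-incubation at room temperature to dye-loaded HTR2A-CHO cells. Fluorescence followed for 3 min, sampled every second.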

[8] = molecular target: 5-hydroxytryptamine receptor 2A (Homo sapiens) (UniProt P28223); test: 5-hydroxytryptamine receptor 2A (HTR2A) small molecule agonists, cell-based qHTS assay (AID 1963587); further: nearly all actives have a fitted effect of over 30% in size; further: potency means the concentration at half of the fitted maximal effect
Summary of the method: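 HTR2A-CHO cells, plated 18 h at 37 C/5% CO2, dye-loaded 1 h at 37 C; compounds in DMSO added by pin tool (agonist mode). Intracellular calcium flux read as kinetic fluorescence on FDSS over 2 min at 1 s intervals.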

[9] = molecular target: Muscarinic acetylcholine receptor M1 (Homo sapiens) (UniProt P11229); test: Cholinergic receptor muscarinic 1 (CHRM1) small molecule agonists, cell-based qHTS assay (AID 1963589); further: nearly all actives have a fitted effect of over 35% in size
Sequence of Muscarinic acetylcholine receptor M1 (Homo sapiens) (P11229 whole entry, looked up): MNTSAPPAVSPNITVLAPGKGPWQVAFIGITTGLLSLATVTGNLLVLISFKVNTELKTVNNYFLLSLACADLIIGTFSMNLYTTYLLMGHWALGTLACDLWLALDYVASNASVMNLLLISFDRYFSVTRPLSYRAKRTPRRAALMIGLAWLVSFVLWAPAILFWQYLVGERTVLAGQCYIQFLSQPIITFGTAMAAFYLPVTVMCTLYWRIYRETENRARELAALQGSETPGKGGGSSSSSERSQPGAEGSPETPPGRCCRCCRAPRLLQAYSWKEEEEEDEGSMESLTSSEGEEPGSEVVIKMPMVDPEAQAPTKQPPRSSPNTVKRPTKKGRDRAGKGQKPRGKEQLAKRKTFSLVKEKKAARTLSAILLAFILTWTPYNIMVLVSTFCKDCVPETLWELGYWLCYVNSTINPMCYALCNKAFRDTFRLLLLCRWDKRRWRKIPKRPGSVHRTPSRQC
Summary of the method: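 Stable CHRM1-CHO cells (human receptor) were incubated 18 h, dye-loaded for 1 h at 37 C and exposed to test compounds for agonist activity, with calcium-dependent fluorescence followed kinetically.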

[10] = cAMP Responsive Elements (CRE) small molecule agonists, cell-based qHTS assay (AID 1963590)
Summary of the method: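 FRET-based beta-lactamase readout (LiveBLAzer B/G, 2 h RT) quantified CRE activation in HEK 293T CRE-bla cells after 3 h treatment with DMSO-dissolved compounds.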

[11] = cAMP Responsive Elements (CRE) small molecule antagonists, cell-based qHTS assay (AID 1963591; active means well fitted inhibition curve with a large enough effect in the signal ratio in the repeat runs, not every such curve was filed as active; the % refers to the signal ratio)
Summary of the method: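 qHTS in CRE-bla HEK 293T cells: compound in DMSO, then 0.25 uM NKH477 (final), 3 h at 37 °C/5% CO2; beta-lactamase FRET read-out after 2 h substrate incubation.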

[12] = molecular target: Beta-2 adrenergic receptor (Homo sapiens) (UniProt P07550); test: Adrenergic beta2 receptor (ADRB2) small molecule antagonists, cell-based qHTS assay (AID 1963592); further: nearly all actives have a fitted effect of over 50% in size; further: potency means the concentration at half of the fitted maximal effect; on activity change, negative = inhibition: series mostly up to about 92 µM
Sequence of Beta-2 adrenergic receptor (Homo sapiens) (P07550 whole entry, looked up): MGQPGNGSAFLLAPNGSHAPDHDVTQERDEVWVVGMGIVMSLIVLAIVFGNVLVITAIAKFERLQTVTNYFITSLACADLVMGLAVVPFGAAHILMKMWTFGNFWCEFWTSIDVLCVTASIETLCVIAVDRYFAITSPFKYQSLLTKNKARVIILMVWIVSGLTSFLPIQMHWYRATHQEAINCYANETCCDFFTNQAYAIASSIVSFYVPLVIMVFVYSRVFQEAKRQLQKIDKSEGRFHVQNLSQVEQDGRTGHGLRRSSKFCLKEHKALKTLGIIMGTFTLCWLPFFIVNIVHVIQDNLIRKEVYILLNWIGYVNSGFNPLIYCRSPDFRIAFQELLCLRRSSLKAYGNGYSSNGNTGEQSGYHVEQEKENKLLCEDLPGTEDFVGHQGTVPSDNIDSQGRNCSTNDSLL
Summary of the method: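 Cells (CHO, stable ADRB2 overexpression) incubated 18-20hr at 37C; compounds added from DMSO; agonist mix (1nM isoproterenol, 100uM IBMX, 25uM Ro-20-1724) added; 0.5hr RT; d2-cAMP and anti-cAMP-cryptate added; 1hr RT; 665/615 nm read.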

[13] = molecular target: D(2) dopamine receptor (Homo sapiens) (UniProt P14416); test: Dopamine D2 receptor (DRD2) small molecule agonists, cell-based qHTS assay (AID 1963594); further: nearly all actives have a fitted effect of over 35% in size
Sequence of D(2) dopamine receptor (Homo sapiens) (P14416 whole entry, looked up): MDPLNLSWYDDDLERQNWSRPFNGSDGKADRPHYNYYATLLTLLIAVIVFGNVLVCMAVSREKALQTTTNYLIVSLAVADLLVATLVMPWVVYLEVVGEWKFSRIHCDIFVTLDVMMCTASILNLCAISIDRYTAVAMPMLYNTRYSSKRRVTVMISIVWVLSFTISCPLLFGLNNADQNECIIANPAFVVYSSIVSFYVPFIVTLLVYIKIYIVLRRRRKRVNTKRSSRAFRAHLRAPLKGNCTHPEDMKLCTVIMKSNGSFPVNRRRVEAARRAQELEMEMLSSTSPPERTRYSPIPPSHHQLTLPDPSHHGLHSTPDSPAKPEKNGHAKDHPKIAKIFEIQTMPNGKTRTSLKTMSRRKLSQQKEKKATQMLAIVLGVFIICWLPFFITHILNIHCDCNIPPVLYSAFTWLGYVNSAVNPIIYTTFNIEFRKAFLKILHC
Summary of the method: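 HEK293 cells stably expressing DRD2 were cultured 24 h at 37 C, then given Ro20-1724 (0.1 mM final) and compounds for 10 min at room temperature. NKH477 (200nM) was then added for 30 min. cAMP was read by HTRF.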

[14] = molecular target: D(2) dopamine receptor (Homo sapiens) (UniProt P14416); test: Dopamine D2 receptor (DRD2) small molecule antagonists, cell-based qHTS assay (AID 1963595; active means well fitted inhibition curve with a large enough effect in the signal ratio in the repeat runs, with a control signal flat; the % refers to the signal ratio; further: potency means the concentration at half of the fitted maximal effect)
Summary of the method: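 Antagonist mode in DRD2-HEK293 cells: after compound addition with 0.1 mM Ro20-1724, cells received quinpirole (12 nM) and NKH477 (200 nM) for 30 min at room temperature; HTRF cAMP read after 1 h detection.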

[15] = p53 small molecule agonists, cell-based qHTS assay with human liver microsomes (AID 1963577)
Summary of the method: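 Fluorescence of the beta-lactamase reporter in p53RE-bla cells, detected with LiveBLAzer substrate (2 h, room temperature, dark), served as the read-out after 16 h compound exposure at 37 C with human liver microsomes and NADPH, each 0.5 mg/mL final.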

[16] = p53 small molecule agonists, cell-based qHTS assay with rat liver microsomes (AID 1963578)
Summary of the method: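 Cells carrying a p53 response element–beta-lactamase reporter were plated and rested 5 h, then dosed with compound in DMSO plus rat liver microsomes and NADPH, each at 0.5 mg/mL final. After 16 h at 37 C, LiveBLAzer substrate was added for 2 h.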

[17] = p53 small molecule agonists, cell-based qHTS assay with human liver microsomes: qHTS cell viability counter screen (AID 1963579); further: nearly all actives have a fitted effect of over 45% in size
Summary of the method: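 Cytotoxicity counter screen: p53RE-bla, 4,000 cells/well; 5 h settle, 37 C/5% CO2; cpd + HLM 0.5 mg/mL + NADPH 0.5 mg/mL (final); 16 h, 37 C; CellTiter-Glo, 30 min RT, luminescence.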

[18] = p53 small molecule agonists, cell-based qHTS assay (AID 1963582; active means well fitted activation curve with a large enough effect in the signal ratio in the repeat runs, not every such curve was filed as active; the % refers to the signal ratio)
Summary of the method: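 Agonist activity was scored from beta-lactamase FRET fluorescence in p53RE-bla cells treated 16 h at 37 C with compounds in DMSO, substrate incubation being 2 h at room temperature.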

[19] = molecular target: Muscarinic acetylcholine receptor M1 (Homo sapiens) (UniProt P11229); test: Cholinergic receptor muscarinic 1 (CHRM1) small molecule antagonists, cell-based qHTS assay (AID 1963588); further: nearly all actives have a fitted effect of over 40% in size; further: potency means the concentration at half of the fitted maximal effect
Summary of the method: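 CHRM1-CHO calcium-flux assay, antagonist mode. Cells were seeded 18 h, dye-loaded 1 h at 37 C and given compound for 5 min at RT, then acetylcholine was added at 50nM. FDSS fluorescence was read 3 min; 15 concentrations, three runs.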

[20] = molecular target: Beta-2 adrenergic receptor (Homo sapiens) (UniProt P07550); test: Adrenergic beta2 receptor (ADRB2) small molecule agonists, cell-based qHTS assay (AID 1963593);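 further: CHO cells stably overexpressing human ADRB2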
Summary of the method: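 CHO cells stably over-expressing ADRB2 were plated overnight at 37C, then dosed with compounds plus a stimulation mix containing 100uM IBMX and 25uM Ro-20-1724 for 0.5hr at room temperature. cAMP was measured by HTRF competition, 1hr.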
On the % scale 0 is the no-effect control and ±100 the full control effect.

CCCCCCCCCCCCOCCO
active: Potency [2] 27.3 µM
inactive: Potency [1] | Potency [3] | Potency [4] | Potency [5] | Potency [6] | Potency [7] | Potency [8] | Potency [9] | Potency [10] | Potency [11] | Potency [12] | Potency [13] | Potency [14]

CO[C@@]1(NC(=O)CSC[C@@H](N)C(=O)O)C(=O)N2C(C(=O)O)=C(CSc3nnnn3C)CS[C@@H]21
inactive: Potency [1] | Potency [2] | Potency [3] | Potency [4] | Potency [15] | Potency [16] | Potency [17] | Potency [5] | Potency [6] | Potency [18] | Potency [7] | Potency [8] | Potency [19] | Potency [9] | Potency [10] | Potency [11] | Potency [12] | Potency [20] | Potency [13] | Potency [14]

C/C=C(\C)C(=O)OC/C=C(\C)CCC=C(C)C
inactive: Potency [1] | Potency [2] | Potency [3] | Potency [4] | Potency [15] | Potency [16] | Potency [17] | Potency [5] | Potency [6] | Potency [18] | Potency [7] | Potency [8] | Potency [19] | Potency [9] | Potency [10] | Potency [11] | Potency [12] | Potency [20] | Potency [13]

CCCCCCCCCCCCOCC1CO1 (configuration not stated)
inactive: Potency [1] | Potency [3] | Potency [4] | Potency [5] | Potency [6] | Potency [7] | Potency [19] | Potency [10] | Potency [11] | Potency [12] | Potency [13] | Potency [14]
active: Potency [2] 46.3 µM

O=C(O)/C=C/C(=O)O
inactive: Potency [1] | Potency [2] | Potency [3] | Potency [4] | Potency [7] | Potency [8] | Potency [19] | Potency [10] | Potency [12] | Potency [20] | Potency [13] | Potency [14]

O=C(Oc1ccccc1)c1ccccc1
inactive: Potency [1] | Potency [2] | Potency [3] | Potency [4] | Potency [17] | Potency [6] | Potency [7] | Potency [19] | Potency [9] | Potency [11] | Potency [12] | Potency [20] | Potency [13] | Potency [14]
55 µM (active) and inactive: Potency [8]

CCOC(=O)N1CCC(=C2c3ccc(Cl)cc3CCc3cccnc32)CC1
active: Potency [1] 68.6 µM and 26.6 µM | Potency [12] 54.5 µM
inactive: Potency [2] | Potency [3] | Potency [4] | Potency [6] | Potency [13] | Potency [14]

C[N+](C)(C)CCO
inactive: Potency [1] | Potency [2] | Potency [3] | Potency [4] | Potency [17] | Potency [10] | Potency [11] | Potency [12] | Potency [20] | Potency [13] | Potency [14]

COc1c(Cl)ccc(Cl)c1C(=O)O
inactive: Potency [1] | Potency [2] | Potency [3] | Potency [4] | Potency [5] | Potency [6] | Potency [7] | Potency [19] | Potency [9] | Potency [10] | Potency [11] | Potency [12] | Potency [20] | Potency [13] | Potency [14]

C[C@@H]1NC(=O)[C@@H](N)CNC(=O)[C@H](C2CCNC(N)=N2)NC(=O)/C(=C/NC(N)=O)NC(=O)[C@H](CNC(=O)C[C@@H](N)CCCN)NC1=O (some centres not stated)
inactive: activity change, negative = cytotoxicity [1] -0.202% [at 0.349 µM] | activity, positive = activation [2] -0.551% [at 0.349 µM] | activity change [3] -0.0026% [at 0.217 µM, stronger effect = higher value] | activation [4] 4.86% [at 0.29 µM] | activation [15] -0.0566% [at 0.249 µM] | activation [16] 0.811% [at 0.249 µM] | activity change, negative = cytotoxicity [17] 0.952% [at 0.249 µM] | activity change, negative = cytotoxicity [5] -3.72% [at 0.249 µM] | activity change, negative = cytotoxicity [6] -17.8% [at 0.249 µM] | activation [18] 5.76% [at 0.249 µM] | activity, negative = inhibition [7] 39.2% [at 0.233 µM] | activation [8] -0.558% [at 0.292 µM] | activity, negative = inhibition [19] -3.02% [at 0.232 µM] | activation [9] -0.0449% [at 0.29 µM] | activation [10] -0.384% [at 0.349 µM] | activity change, negative = inhibition [11] 0.0328% [at 0.349 µM] | activity change, negative = inhibition [12] 6.03% [at 0.349 µM] | activation [20] -2.39% [at 0.349 µM] | activation [13] -0.993% [at 0.349 µM]

Oc1ccc2cc(SSc3ccc4cc(O)ccc4c3)ccc2c1
inactive: Potency [1] | Potency [3] | Potency [4] | Potency [5] | Potency [6] | Potency [8] | Potency [19] | Potency [9] | Potency [11] | Potency [13] | Potency [14]
active: Potency [2] 68.7 µM and 68.6 µM

CN=C(NC#N)NCCSCc1nc[nH]c1C
inactive: Potency [1] | Potency [2] | Potency [3] | Potency [4] | Potency [5] | Potency [6] | Potency [10] | Potency [11] | Potency [12] | Potency [13] | Potency [14]

O=C1c2cccc(O)c2C(=O)c2c(O)cccc21
active: Potency [2] 27.6 µM
inactive: Potency [3] | Potency [4] | Potency [17] | Potency [6] | Potency [18] | Potency [7] | Potency [8] | Potency [9] | Potency [10] | Potency [12] | Potency [20] | Potency [13] | Potency [14]
inactive and 3.35 µM (active): Potency [1]

Clc1ccc2c(c1)C(N1CCNCC1)=Nc1ccccc1O2
active: Potency [1] 61.1 µM | Potency [14] 13.7 µM and 8.41 µM
inactive: Potency [2] | Potency [3] | Potency [4] | Potency [17] | Potency [5] | Potency [10] | Potency [11] | Potency [12] | Potency [13]

COC(=O)C1=C(C)NC(C)=C(C(=O)OCCN(C)Cc2ccccc2)C1c1cccc([N+](=O)[O-])c1 (configuration not stated)
active: Potency [1] 30.5 µM
inactive: Potency [2] | Potency [3] | Potency [4] | Potency [6] | Potency [7] | Potency [8] | Potency [9] | Potency [11] | Potency [12] | Potency [14]
1.32 µM (active) and inactive: Potency [19]

From PubChem BioAssay (Tox21)
